This passage reports inhibition results from ChEMBL document CHEMBL1961873, “Compounds: GSK PKIS; Assays: Nanosyn kinase panel” (2012).

Structures are written as SMILES.

Assay [1] has as its target Fibroblast growth factor receptor 4 (Homo sapiens) (UniProt P22455). The following applies: at 1 µM.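 Further: reported figure is the averaged percent inhibition of FGFR4, from the GSK PKIS kinase screening panel.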
Assay [2] addresses Tyrosine-protein kinase Fgr (Homo sapiens) (UniProt P09769). The following applies: at 0.1 µM.
Assay [3] has the same target. The following applies: at 1 µM.
The target of assay [4] is Vascular endothelial growth factor receptor 1 (Homo sapiens) (UniProt P17948). The following applies: at 0.1 µM.
Vascular endothelial growth factor receptor 1 (Homo sapiens), sequence (P17948 whole entry): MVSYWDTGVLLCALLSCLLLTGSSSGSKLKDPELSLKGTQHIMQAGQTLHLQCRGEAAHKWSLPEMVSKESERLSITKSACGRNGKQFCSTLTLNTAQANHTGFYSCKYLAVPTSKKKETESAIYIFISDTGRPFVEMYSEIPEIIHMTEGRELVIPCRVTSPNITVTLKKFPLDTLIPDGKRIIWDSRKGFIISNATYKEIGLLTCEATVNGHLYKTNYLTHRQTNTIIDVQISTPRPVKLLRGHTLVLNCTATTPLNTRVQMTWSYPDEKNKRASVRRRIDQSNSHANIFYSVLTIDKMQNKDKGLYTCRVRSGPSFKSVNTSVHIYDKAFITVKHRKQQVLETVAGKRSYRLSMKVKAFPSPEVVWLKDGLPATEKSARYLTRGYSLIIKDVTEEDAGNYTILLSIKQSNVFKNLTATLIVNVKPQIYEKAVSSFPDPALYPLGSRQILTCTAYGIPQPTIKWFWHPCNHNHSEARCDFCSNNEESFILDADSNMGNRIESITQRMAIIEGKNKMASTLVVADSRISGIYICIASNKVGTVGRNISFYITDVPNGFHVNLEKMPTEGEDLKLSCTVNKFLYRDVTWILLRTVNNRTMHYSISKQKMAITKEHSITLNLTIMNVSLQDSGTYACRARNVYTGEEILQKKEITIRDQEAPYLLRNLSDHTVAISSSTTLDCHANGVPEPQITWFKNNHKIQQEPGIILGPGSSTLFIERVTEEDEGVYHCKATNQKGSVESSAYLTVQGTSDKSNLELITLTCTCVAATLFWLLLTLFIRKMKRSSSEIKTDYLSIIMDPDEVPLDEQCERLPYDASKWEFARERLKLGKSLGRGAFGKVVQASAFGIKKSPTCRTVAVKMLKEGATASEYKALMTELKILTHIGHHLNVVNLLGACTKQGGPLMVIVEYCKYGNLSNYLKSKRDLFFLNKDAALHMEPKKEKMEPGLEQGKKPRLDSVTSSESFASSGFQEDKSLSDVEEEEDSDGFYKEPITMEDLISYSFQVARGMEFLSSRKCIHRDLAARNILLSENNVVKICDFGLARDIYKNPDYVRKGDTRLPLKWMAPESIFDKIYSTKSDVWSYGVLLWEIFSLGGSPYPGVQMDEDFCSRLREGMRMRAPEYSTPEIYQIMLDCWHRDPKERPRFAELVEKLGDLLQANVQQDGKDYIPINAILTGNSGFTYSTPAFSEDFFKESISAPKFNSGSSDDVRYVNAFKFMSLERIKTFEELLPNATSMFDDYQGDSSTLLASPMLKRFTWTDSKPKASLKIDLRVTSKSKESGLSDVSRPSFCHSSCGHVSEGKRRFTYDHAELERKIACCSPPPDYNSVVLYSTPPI
Assay [5] shares this target. The following applies: at 1 µM.
For assay [6], the target named is Receptor-type tyrosine-protein kinase FLT3 (Homo sapiens) (UniProt P36888). The following applies: at 0.1 µM.
The target is the same in assay [7]. The following applies: at 1 µM.
Assay [8] relates to T1, Receptor-type tyrosine-protein kinase FLT3 (Homo sapiens), P36888 [D835Y].
T1 sequence (whole entry): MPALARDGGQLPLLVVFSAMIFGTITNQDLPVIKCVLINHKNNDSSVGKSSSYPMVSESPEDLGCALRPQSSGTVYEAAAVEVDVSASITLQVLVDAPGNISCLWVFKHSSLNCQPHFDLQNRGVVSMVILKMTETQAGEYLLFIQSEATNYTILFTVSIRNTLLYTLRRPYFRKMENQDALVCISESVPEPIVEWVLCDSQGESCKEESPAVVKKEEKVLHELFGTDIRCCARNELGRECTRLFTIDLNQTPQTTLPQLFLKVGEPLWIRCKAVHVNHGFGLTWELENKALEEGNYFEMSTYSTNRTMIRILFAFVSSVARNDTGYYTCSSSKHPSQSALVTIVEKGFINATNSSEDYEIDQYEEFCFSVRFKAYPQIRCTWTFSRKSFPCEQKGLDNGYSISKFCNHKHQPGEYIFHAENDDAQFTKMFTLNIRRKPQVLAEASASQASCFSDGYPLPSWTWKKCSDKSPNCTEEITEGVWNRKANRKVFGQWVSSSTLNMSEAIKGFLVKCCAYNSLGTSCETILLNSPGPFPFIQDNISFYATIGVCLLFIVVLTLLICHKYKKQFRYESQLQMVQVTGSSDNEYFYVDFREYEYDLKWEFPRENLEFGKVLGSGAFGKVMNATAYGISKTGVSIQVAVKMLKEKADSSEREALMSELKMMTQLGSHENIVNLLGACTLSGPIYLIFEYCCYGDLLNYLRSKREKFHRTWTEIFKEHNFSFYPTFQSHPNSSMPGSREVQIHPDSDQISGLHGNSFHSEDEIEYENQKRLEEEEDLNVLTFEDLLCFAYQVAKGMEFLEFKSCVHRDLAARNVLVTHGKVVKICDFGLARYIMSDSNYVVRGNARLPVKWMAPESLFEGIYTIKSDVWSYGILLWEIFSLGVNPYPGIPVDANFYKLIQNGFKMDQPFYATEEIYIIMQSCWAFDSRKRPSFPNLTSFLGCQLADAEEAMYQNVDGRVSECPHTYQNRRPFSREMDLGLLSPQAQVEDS
The following applies: at 0.1 µM.

For assay [9], the target named is Non-receptor tyrosine-protein kinase TYK2 (Homo sapiens) (UniProt P29597). The following applies: at 1 µM.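 Further: values are mean percent inhibition of TYK2 kinase.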
Non-receptor tyrosine-protein kinase TYK2 (Homo sapiens), sequence (P29597 whole entry): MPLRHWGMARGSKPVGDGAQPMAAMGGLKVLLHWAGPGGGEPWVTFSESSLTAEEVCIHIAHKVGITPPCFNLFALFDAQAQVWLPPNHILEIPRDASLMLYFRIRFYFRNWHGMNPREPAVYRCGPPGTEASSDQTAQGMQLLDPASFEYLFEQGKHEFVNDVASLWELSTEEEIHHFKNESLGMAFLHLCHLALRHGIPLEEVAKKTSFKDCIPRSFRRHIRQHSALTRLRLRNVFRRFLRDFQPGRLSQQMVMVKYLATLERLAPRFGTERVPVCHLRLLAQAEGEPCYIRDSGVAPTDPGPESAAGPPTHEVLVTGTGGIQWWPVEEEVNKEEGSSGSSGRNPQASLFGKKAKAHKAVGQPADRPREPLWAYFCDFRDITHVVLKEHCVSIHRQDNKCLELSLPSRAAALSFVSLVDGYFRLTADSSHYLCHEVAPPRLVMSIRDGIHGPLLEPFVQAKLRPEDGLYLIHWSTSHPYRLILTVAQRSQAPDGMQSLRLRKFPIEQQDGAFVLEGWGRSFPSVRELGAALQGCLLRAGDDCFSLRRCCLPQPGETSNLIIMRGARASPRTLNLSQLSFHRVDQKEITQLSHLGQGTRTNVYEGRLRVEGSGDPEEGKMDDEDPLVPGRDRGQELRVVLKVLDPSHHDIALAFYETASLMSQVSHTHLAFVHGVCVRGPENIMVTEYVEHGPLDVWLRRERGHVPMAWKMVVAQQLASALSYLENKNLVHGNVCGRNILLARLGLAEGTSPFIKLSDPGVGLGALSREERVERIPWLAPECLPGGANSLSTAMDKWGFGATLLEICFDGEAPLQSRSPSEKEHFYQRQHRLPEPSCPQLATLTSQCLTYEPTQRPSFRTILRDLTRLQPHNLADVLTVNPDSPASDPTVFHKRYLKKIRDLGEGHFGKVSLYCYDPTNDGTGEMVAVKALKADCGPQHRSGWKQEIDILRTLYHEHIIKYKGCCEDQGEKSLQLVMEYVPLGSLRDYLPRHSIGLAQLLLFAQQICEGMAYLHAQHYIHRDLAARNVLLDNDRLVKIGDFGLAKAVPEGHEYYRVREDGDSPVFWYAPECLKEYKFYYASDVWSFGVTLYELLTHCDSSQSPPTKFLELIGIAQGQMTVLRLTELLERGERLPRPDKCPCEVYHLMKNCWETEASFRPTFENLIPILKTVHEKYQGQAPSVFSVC
Assay [10] addresses T2, Tyrosine-protein kinase receptor TYRO3 (Homo sapiens) (UniProt Q06418).
T2 sequence (whole entry): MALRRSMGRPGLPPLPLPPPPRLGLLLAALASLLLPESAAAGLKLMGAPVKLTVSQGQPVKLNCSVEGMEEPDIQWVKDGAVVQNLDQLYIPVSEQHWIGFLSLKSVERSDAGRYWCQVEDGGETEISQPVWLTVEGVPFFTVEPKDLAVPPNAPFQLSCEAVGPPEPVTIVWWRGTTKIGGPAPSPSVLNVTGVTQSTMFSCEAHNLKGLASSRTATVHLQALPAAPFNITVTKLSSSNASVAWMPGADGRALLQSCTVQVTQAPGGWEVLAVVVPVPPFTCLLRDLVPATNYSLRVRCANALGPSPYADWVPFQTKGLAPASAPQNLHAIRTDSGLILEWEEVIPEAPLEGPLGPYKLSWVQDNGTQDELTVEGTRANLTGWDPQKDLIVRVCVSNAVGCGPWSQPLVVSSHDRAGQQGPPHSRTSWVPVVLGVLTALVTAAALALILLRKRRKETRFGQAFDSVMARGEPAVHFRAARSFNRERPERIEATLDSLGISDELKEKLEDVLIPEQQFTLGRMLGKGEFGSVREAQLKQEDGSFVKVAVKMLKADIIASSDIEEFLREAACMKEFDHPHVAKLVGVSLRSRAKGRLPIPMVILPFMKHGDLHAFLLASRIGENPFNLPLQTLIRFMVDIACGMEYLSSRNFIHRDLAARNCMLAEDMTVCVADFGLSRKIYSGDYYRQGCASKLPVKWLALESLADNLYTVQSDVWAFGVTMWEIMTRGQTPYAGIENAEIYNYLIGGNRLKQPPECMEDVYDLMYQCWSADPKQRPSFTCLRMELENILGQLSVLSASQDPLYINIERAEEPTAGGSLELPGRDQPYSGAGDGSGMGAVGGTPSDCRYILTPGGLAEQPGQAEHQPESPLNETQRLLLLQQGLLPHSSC
The following applies: at 0.1 µM.

Assay [11] addresses T2, Tyrosine-protein kinase receptor TYRO3 (Homo sapiens). The following applies: at 1 µM.
The target of assay [12] is Tyrosine-protein kinase Yes (Homo sapiens) (UniProt P07947). The following applies: at 0.1 µM.
Tyrosine-protein kinase Yes (Homo sapiens), sequence (P07947 2-543 limits assumed): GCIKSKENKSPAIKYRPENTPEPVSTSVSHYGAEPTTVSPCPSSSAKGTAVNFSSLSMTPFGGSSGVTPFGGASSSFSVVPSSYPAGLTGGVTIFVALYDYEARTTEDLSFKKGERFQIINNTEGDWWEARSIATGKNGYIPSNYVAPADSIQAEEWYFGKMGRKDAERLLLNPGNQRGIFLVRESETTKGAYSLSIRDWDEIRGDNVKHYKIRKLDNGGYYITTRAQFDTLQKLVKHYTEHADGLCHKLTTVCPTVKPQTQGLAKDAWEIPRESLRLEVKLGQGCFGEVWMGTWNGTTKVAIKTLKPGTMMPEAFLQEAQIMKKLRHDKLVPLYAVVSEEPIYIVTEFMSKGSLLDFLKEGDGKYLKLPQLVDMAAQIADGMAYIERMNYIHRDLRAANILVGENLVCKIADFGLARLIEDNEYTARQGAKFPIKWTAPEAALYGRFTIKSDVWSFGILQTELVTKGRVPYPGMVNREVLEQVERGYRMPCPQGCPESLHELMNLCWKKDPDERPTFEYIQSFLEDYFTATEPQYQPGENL
Assay [13] shares this target. The following applies: at 1 µM.
In assay [14] the target is T3, Tyrosine-protein kinase ZAP-70 (Homo sapiens) (UniProt P43403).
T3 sequence (whole entry): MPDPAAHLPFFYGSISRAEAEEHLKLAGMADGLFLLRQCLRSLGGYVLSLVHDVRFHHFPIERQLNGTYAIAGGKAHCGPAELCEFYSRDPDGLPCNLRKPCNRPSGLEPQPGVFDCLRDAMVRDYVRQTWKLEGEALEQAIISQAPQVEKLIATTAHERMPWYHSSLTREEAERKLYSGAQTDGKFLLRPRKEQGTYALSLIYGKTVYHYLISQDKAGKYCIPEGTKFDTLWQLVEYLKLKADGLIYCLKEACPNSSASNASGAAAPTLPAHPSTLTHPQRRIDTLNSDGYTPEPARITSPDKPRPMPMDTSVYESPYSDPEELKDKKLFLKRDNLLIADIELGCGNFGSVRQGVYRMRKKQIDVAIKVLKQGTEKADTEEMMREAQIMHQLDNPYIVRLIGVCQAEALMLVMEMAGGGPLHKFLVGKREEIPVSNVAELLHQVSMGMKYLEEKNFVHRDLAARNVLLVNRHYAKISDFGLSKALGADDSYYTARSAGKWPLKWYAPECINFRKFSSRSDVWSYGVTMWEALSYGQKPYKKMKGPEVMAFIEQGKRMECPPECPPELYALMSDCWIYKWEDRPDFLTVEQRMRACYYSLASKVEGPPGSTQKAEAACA
The following applies: at 0.1 µM.

Assay [15] has as its target T3, Tyrosine-protein kinase ZAP-70 (Homo sapiens). The following applies: at 1 µM.
Assay [16] concerns the target Serine/threonine-protein kinase B-raf (Homo sapiens) (UniProt P15056). The following applies: at 0.1 µM.
Assay [17] shares this target. The following applies: at 1 µM.
For assay [18], the system named is Serine/threonine-protein kinase B-raf (Homo sapiens), P15056 [V600E]. The following applies: at 0.1 µM.
Serine/threonine-protein kinase B-raf (Homo sapiens), P15056 [V600E], sequence (P15056 whole entry V600E): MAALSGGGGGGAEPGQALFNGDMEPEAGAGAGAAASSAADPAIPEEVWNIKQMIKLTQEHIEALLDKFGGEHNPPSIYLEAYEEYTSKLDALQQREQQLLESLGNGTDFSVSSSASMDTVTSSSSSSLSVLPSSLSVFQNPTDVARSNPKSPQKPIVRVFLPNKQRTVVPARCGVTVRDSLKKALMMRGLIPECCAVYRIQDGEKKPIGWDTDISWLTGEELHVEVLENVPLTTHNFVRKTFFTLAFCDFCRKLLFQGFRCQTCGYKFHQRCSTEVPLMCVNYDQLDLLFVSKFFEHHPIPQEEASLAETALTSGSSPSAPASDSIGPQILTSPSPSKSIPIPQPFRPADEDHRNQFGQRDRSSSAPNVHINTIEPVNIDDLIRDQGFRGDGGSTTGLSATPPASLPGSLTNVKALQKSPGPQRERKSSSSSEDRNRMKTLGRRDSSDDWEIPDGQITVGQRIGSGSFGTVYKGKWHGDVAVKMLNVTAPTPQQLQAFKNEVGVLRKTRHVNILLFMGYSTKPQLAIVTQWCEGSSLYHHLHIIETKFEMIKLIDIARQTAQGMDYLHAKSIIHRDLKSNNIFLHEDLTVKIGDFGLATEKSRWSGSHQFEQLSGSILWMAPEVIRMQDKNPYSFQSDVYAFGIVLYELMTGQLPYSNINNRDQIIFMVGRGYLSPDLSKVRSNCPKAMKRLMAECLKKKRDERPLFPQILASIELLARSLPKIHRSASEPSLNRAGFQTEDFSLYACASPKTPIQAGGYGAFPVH
Assay [19] shares this test system. The following applies: at 1 µM.
Assay [20] concerns the target RAF proto-oncogene serine/threonine-protein kinase (Homo sapiens) (UniProt P04049). The following applies: at 0.1 µM.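 Further: values are mean CRAF kinase inhibition from profiling of the GSK Published Kinase Inhibitor Set.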

Tyrosine-protein kinase Fgr (Homo sapiens), sequence (P09769 2-529 limits assumed): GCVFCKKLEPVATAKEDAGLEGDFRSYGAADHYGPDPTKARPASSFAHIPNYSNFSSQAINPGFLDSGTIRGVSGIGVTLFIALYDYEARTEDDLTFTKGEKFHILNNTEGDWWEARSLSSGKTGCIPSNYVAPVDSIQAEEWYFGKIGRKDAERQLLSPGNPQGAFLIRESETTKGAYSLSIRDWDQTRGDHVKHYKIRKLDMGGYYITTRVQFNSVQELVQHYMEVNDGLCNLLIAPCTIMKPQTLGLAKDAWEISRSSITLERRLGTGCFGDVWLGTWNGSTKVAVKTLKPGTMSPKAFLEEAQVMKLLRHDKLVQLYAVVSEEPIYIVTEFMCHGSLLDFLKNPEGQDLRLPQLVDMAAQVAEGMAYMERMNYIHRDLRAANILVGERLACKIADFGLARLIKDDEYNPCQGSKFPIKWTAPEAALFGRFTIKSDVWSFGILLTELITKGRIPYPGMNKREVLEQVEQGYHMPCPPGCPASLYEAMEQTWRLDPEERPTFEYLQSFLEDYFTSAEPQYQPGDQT
RAF proto-oncogene serine/threonine-protein kinase (Homo sapiens), sequence (P04049 whole entry): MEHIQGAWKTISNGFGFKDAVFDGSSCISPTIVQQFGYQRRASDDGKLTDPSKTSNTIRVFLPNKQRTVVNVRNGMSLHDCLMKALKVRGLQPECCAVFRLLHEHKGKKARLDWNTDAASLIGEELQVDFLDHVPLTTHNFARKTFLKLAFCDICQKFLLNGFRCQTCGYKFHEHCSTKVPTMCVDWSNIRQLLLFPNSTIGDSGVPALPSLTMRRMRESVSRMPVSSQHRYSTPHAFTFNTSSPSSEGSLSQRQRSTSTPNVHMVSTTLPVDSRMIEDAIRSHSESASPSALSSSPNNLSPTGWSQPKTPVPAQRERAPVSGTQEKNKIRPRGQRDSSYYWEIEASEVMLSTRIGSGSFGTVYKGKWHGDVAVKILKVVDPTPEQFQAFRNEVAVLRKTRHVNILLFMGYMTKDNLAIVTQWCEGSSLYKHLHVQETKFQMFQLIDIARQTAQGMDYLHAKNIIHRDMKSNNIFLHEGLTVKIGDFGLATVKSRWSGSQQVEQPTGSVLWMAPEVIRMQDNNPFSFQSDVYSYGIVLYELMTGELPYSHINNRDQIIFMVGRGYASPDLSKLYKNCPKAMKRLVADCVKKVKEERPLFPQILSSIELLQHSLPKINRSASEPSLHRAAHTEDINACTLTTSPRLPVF
Serine/threonine-protein kinase B-raf (Homo sapiens), sequence (P15056 whole entry): as the sequence (P15056 whole entry V600E) above, with E600V counted along it

For `COC(=O)Nc1nc2ccc(Oc3ccc(NC(=O)Nc4cc(C(F)(F)F)ccc4F)cc3)cc2s1`, the inhibition in assay [1] amounted to 3.25%; in assay [2] it was 1.85%; in assay [3], 9.94%; in assay [4] it was 36%; in [5], 78.1%; in assay [6] it was 11.2%. In addition, the inhibition was 47.1% in [7]; -0.17% in [8]; 1.02% in assay [9]; 6.26% in assay [10]; 40% in assay [11]; 4.21% in [12]. The inhibition in assay [13] is 11.5%; in assay [14], 1.19%; in [15] it was -0.75%; in [16], 2.35%; in assay [17] it was 22.1%; in assay [18], 2.96%. Besides, the results for the inhibition in assay [19] and in assay [20] were 37.3% and 8.71%, respectively.
Consider `CCOc1ccc2c(-c3ccnc(Nc4cc(OC)cc(C(F)(F)F)c4)n3)cnn2n1`, for which the inhibition in assay [1] is 3.56%; in [2], 1.32%; in assay [3], 9.11%; in assay [4], 1.04%; in assay [5] it was 5.65%; in assay [6] it was 2.11%. The inhibition in [7] is 15.1%; in assay [8], 2.53%; in [9], 1.53%; in assay [10], 1.46%; in assay [11] it was 4.4%; in [12], 2.04%. Also, the inhibition in [13] was 6.75%; in assay [14], 0.43%; in assay [15], 3.29%; in assay [16], 0.89%; in assay [17], 1.03%; in [18] it was 0.43%. In addition, the inhibition was 1.03% in assay [19] and -4.87% in assay [20].
In the case of `Cn1c(-c2nonc2N)nc2cnccc21`, the inhibition in assay [1] came out at 1.93%; in [2], 2.79%; in assay [3] it was 3.33%; in assay [4] it was 1.36%; in assay [5] it was 1.68%; in [6] it was 4.49%. Moreover, the inhibition in assay [7] is 1.55%; in assay [8], 1.71%; in assay [9], -2.34%; in assay [10], 1.78%; in assay [11], 0.09%; in assay [12], 1.37%. For the same molecule, the inhibition in assay [13] stood at 1.42%; in [14], 3.27%; in assay [15], 1.74%; in assay [16], 4.15%; in assay [17], 3.62%; in [18], 4.29%. For the same molecule, the inhibition in assay [19] is 3.98%; in assay [20], 2.49%.
Consider `N#Cc1cccc(Nc2ncc(-c3ccccc3)o2)c1`, for which the inhibition in assay [1] came to 3.3%; in [2] it was 5.47%; in [3], 13.5%; in [4], 2.46%; in [5], 9.52%; in assay [6], 12%. Further, the inhibition is 61.8% in assay [7]; 3.75% in [8]; -1.92% in assay [9]; 1.76% in assay [10]; 6.8% in assay [11]; 2.87% in [12]. Besides, the inhibition in assay [13] is 17.7%; in [14], 0.3%; in assay [15] it was 1.57%; in [16] it was 3.08%; in assay [17], 3.51%; in [18], 3.18%. Also, the inhibition in assay [19] is 4.57%; in assay [20], -1.08%.
On to `CS(=O)(=O)CCNCc1ccoc1-c1ccc2ncnc(Nc3ccc(OCc4ccccc4)cc3)c2c1`, for which the inhibition is 1.85% in assay [1]; 2.61% in [2]; 12.6% in assay [3]; 2.35% in assay [4]; -0.36% in assay [5]; 1.82% in assay [6]. Further, the inhibition in assay [7] is 6.53%; in assay [8], -4.02%; in assay [9], 0.15%; in [10] it was 0.96%; in assay [11] it was 3.68%; in assay [12], 4.12%. For the same molecule, the inhibition is 21.9% in assay [13]; -0.82% in assay [14]; 2.26% in [15]; 1.03% in [16]; 1.49% in assay [17]; 1.75% in assay [18]. Further, the inhibition in assay [19] was 1.31%; in assay [20], -1.29%.
